According to PubChem BioAssay (NCATS):
Results filed as inconclusive are left out. Entries that show only a call come without a potency. The source made the active and inactive calls. Unless noted, calls follow the shape of the dose curve; as a rule, active = well fitted curve in the direction sought with a large enough effect; inconclusive = small, poorly fitted or top-dose-only effect, or another doubt; inactive = no such curve, though single readings can be large; an effect the other way counts as inactive or inconclusive.

What was measured:
[1] = tested on: Zika virus NS2B-NS3 protease (unlinked complex); assay: Primary screen GU Rhodamine qHTS for Zika virus inhibitors: Unlinked NS2B-NS3 protease assay (AID 1347159); also: nearly all actives have a fitted effect of over 60% in size
In short: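 Buffer 10 mM Tris-HCl pH 8.0, 0.01% Tween 20. Unlinked protease 25 nM; compound preincubation 15 min, RT, protected from light. Substrate Rhod110, 1.5 microM; ~15% conversion in 15 min.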

[2] = molecular target: Calcium and integrin-binding protein 1 (Homo sapiens) (UniProt Q99828); assay: Primary qHTS for Identification of Calcium Integrin Binding Protein 1 (CIB1) Competitor (AID 1508620);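 also: GST tagged CIB1 binding a fluorescein labelled alphaIIb integrin peptide tracer; top concentration of the series differs between compounds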
In short: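 Fluorescence polarization competition: CIB1-GST (1 uM final) preincubated with compound 15 min at room temperature, then FITC-labeled alphaIIb peptide (100 nM final) added for another 15 min. Polarization read at Ex 480/Em 540.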

[3] = molecular target: Cytochrome P450 2D6 (Homo sapiens) (UniProt P10635); assay: Cytochrome P450 family 2 subfamily D member 6 (CYP2D6) small molecule antagonists: luciferase biochemical (cell-free) qHTS assay (AID 1645840; active = well fitted curve in the direction sought with a large enough effect in the repeat runs; an effect the other way counts as inactive or inconclusive; also: potency is read from the fitted curve at half-maximal effect; nearly all actives have a fitted effect of over 55% in size)
In short: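 P450-Glo CYP2D6 system: proluciferin substrate converted by enzyme to luciferin, read by luminescence proportional to activity. Enzyme-substrate mix with compound 10 min at room temperature, then NADPH regeneration 1 h before detection reagent.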

[4] = molecular target: Cytochrome P450 2C9 (Homo sapiens) (UniProt P11712); assay: Cytochrome P450 family 2 subfamily C member 9 (CYP2C9) small molecule antagonists: luciferase biochemical (cell-free) qHTS assay (AID 1645842; active = well fitted curve in the direction sought with a large enough effect in the repeat runs; an effect the other way counts as inactive or inconclusive; also: potency is read from the fitted curve at half-maximal effect; nearly all actives have a fitted effect of over 55% in size)
In short: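 P450-Glo CYP2C9 system: proluciferin substrate with enzyme in mix containing 0.4% BSA, 10 min at room temperature, then NADPH regeneration solution added and incubated 1 h at 37C. Detection reagent stopped reaction; luminescence read after 20 min as RLU.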

[5] = molecular target: Catechol O-methyltransferase (Homo sapiens) (UniProt P21964); assay: Confirmatory Screen for Target Class Profiling of Small Molecule Inhibitors of Methyltransferases (AID 1745852); conditions: MTase-Glo luminescence, SAH detection, recombinant enzyme; measured here: COMT max response; stronger effect = lower value
[6] = molecular target: Guanidinoacetate N-methyltransferase (Homo sapiens) (UniProt Q14353); assay: as above; conditions: activity change, negative = inhibition: at 57.3 µM (top of the series) unless noted
[7] = molecular target: Nicotinamide N-methyltransferase (Homo sapiens) (UniProt P40261); assay: as above; conditions: MTase-Glo luminescence, SAH detection, recombinant enzyme; measured here: NNMT max response; stronger effect = lower value
[8] = molecular target: Phenylethanolamine N-methyltransferase (Homo sapiens) (UniProt P11086); assay: as above; conditions: MTase-Glo luminescence, SAH detection, recombinant enzyme; measured here: PNMT max response; stronger effect = lower value
[9] = molecular target: Glutathione peroxidase 1 (Homo sapiens) (UniProt P07203); assay: Primary qHTS Assay for Inhibitors of Recombinant Selenoprotein Glutathione Peroxidase 1 (GPX1) (AID 1845191); also: nearly all actives have a fitted effect of over 65% in size
In short: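 GPX1 10 nM, GR 100 nM, GSH 1 mM, NADPH 0.5 mM, CHP 0.5 mM (final). 30-min cpd preincubation, RT. Ex340/Em450 read t=0, t=15 min.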

[10] = molecular target: Phospholipid hydroperoxide glutathione peroxidase GPX4 (Homo sapiens) (UniProt P36969); assay: Primary qHTS Assay for Inhibitors of Recombinant Selenoprotein Glutathione Peroxidase 4 (GPX4) (AID 1845192); also: nearly all actives have a fitted effect of over 65% in size
In short: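 qHTS, GR-coupled: GPX4 200 nM + cpd 30 min RT → GSH 1 mM, NADPH 0.5 mM, GR 100 nM → CHP 0.5 mM start; fluor 340/450 at t0 and t15 min; no-enzyme wells as control.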

[11] = Primary fluorescence-based thiol-reactive (MSTI) qHTS assay for identification of artifact compounds. (AID 1845221);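 also: thiol-reactive compounds lower the probe fluorescence signal; nearly all actives have a fitted effect of over 65% in size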
In short: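 qHTS titration of compound; 4 uM MSTI, PBS pH 7.4, 2% DMSO; 1 h RT, dark; fluorescence 525/598 nm; normalized to Acetyl-MSTI and MSTI; 4-parameter Hill fit.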

[12] = tested on: Nanoluciferase (engineered Oplophorus gracilirostris luciferase); assay: Primary Nanoluciferase (NLuc) qHTS assay for identification of artifact compounds. (AID 1845222)
In short: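 Luminescence read-out of secreted NLuc in S16 cell conditioned medium (1:55); compounds tested with 15 min RT preincubation, then Nano-Glo substrate 1:100, 5 min. % inhibition vs no-enzyme and DMSO controls, 4-parameter Hill fit.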

[13] = Primary redox qHTS assay for identification of artifact compounds. (AID 1845223)
In short: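 Redox-cycling detection via DTT (250 uM final) oxidation coupled to Amplex Red (25 uM)/HRP (250 mU/mL) in HBSS. 15 min preincubation plus 30 min after DTT, room temperature. Ex/Em 525/598 nm; 4-parameter Hill fit against DMSO and 10 uM DA3003.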

KB-3-1 = assay: Cytotoxic Profiling of Annotated Libraries Using Quantitative High-Throughput Screening (AID 1296008); conditions: Five cell lines viability, CellTiter-Glo ATP luminescence, 48-72 h; max response: stronger effect = lower value; also: nearly all actives have a fitted effect of over 60% in size
In short: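 Compounds were pin-transferred onto cells and incubated 48 or 72 hr at 37 degree Celsius, 95% humidity. CellTiter-Glo was added, plates sat 10 min at room temperature, then ATP-coupled luminescence was imaged as the viability read-out.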

CAOV3 = assay: Primary qHTS to identify gynecologic anti-cancer compounds using libraries of approved drugs and bioactive compounds (AID 1345084); conditions: Gynecologic cancer cell panel viability, ATPlite luminescence, 48 h; series mostly up to 57.5 µM; also: nearly all actives have a fitted effect of over 55% in size
In short: (§1)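 Cells, 1,000 per well, were allowed to settle for 16 h at 37 C before compound addition. Five concentrations were tested for 48 h, and viability was read by ATPlite luminescence after 15 min at room temperature.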

CASKI = assay: as above; conditions: Gynecologic cancer cell panel viability, ATPlite luminescence, 48 h; series mostly up to 57.5 µM
In short: as §1

Es-2 = assay: as above; conditions: Gynecologic cancer cell panel viability, ATPlite luminescence, 48 h; series mostly up to 57.5 µM
In short: as §1

Hek293T = assay: as above; conditions: Gynecologic cancer cell panel viability, ATPlite luminescence, 48 h, control line for the selectivity index; series mostly up to 57.5 µM
In short: as §1

JEG-3 = assay: as above; conditions: Gynecologic cancer cell panel viability, ATPlite luminescence, 48 h; series mostly up to 57.5 µM
In short: as §1

OV90 = assay: as above; conditions: Gynecologic cancer cell panel viability, ATPlite luminescence, 48 h; series mostly up to 57.5 µM
In short: as §1

PA-1 = assay: as above; conditions: Gynecologic cancer cell panel viability, ATPlite luminescence, 48 h; series mostly up to 57.5 µM
In short: as §1

SKOV3 = assay: as above; conditions: Gynecologic cancer cell panel viability, ATPlite luminescence, 48 h; series mostly up to 57.5 µM
In short: as §1

Tov112D = assay: as above; conditions: Gynecologic cancer cell panel viability, ATPlite luminescence, 48 h; series mostly up to 57.5 µM
In short: as §1

CRL-7250 = normal cell line; assay: qHTS assay to identify novel small-molecules to repurpose for Merkel cell carcinoma treatment (AID 1296009); conditions: MCC and control cell lines, CellTiter-Glo viability, 72 h; series mostly up to 92 µM; also: nearly all actives have a fitted effect of over 60% in size
In short: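 Viability readout: ATP luminescence (CellTiter-Glo) after 72 hr drug exposure at 37 degree celsius. Dose-response format was 8 points for NPC and 11 points for MIPE; data normalized to in-plate controls.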

[14] = qHTS Assay for Identifying Gametocytocidal Compounds (AID 743244);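 also: actives lower the fluorescent signal which means gametocytes are killed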; conditions: P. falciparum 3D7 stage III-V gametocytes, alamarBlue, 72 h; max response: stronger effect = lower value
In short: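 P. falciparum 3D7 stage III–V gametocytes (20,000 cells/well) were exposed to compounds for 72 h at 37 °C, 5% CO2. AlamarBlue was then added for 24 h; decreased resorufin fluorescence (Ex 525/Em 598 nm) indicated loss of viability.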

[15] = Primary qHTS for Huh7 cytotoxicity: counterscreen for inhibitors of MERS-S pseudotyped particle cell entry (AID 1479147; calls by dose curve); conditions: outcome: dose series up to 57.1 µM unless noted
[16] = Primary qHTS for inhibitors of MERS-S pseudo-typed particle cell entry (AID 1479149; calls by dose curve; also: nearly all actives have a fitted effect of over 60% in size)
[17] = Primary qHTS for Vero E6 cytotoxicity: counterscreen for inhibitors of SARS-S pseudo-typed particle cell entry (AID 1479150; calls by dose curve); conditions: outcome: dose series up to 57.1 µM unless noted
[18] = Cytotoxicity counterscreen for inhibitors of SARS-CoV-2 cell entry (AID 1645845; calls by dose curve; also: nearly all actives have a fitted effect of over 50% in size)
In short: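 After a 15 min room-temperature ATPLite 1step step, luminescence reflected ATP remaining in HEK293-ACE2 cells exposed to compound for 1 h plus 48 h at 37 C, with percent activity set by cell and no-cell controls.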

[19] = Primary qHTS to identify inhibitors of SARS-CoV-2 cell entry (AID 1645846; calls by dose curve; also: nearly all actives have a fitted effect of over 45% in size); conditions: activity change, negative = inhibition: at 57.1 µM (top of the series) unless noted
In short: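 Luminescence readout (Bright-Glo luciferase) 48 h after pseudoparticle addition. HEK293-ACE2 cells, 1500/well; compound pre-incubation 1 h; Normalized to spike PP and bald PP.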

astro = assay: Drug repurposing screens with cells derived from glioblastoma tumor samples (AID 1345199); conditions: viability, ATP luminescence, 48 h; series mostly up to 45.9 µM; also: nearly all actives have a fitted effect of over 40% in size
In short: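 Primary testing used CD133+ neurospheres from four GBM patients, seven concentrations, 48 h exposure and ATP-based viability; confirmation added three slower-growing patient lines.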

Furin (Homo sapiens) = Furin (Homo sapiens) (UniProt P09958); assay: Furin counterscreen qHTS for Zika virus inhibitors (AID 1347149);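 also: purified recombinant full-length human furin enzyme at 5 nM; fluorescence gain from furin cutting a BOC-RVRR-AMC peptide substrate over 15 min; top concentration of the series differs between compounds; nearly all actives have a fitted effect of over 70% in size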
In short: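 Counterscreen measures cleavage of 2 microM BOC-RVRR-AMC, below its ~15 microM Km, by 5 nM full-length human furin at pH 7.0 after a 15-min compound preincubation. Inhibition derives from the 15-min fluorescence increase at 37C.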

[20] = Vero cells viability qHTS for Zika virus inhibitors (AID 1347167)
In short: (§2)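 To flag cytotoxic protease inhibitors, viability is measured by ATP-dependent luminescence (CellTiter Glo) after cells attached overnight receive compound for 24 to 48 hours in DMEM with 4% FBS.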

[21] = HepG2 cells viability qHTS for Zika virus inhibitors (AID 1347168)
In short: as §2

[22] = Tertiary RLuc qRT-PCR qHTS assay for Zika virus inhibitors (AID 1347169); also: potency is read from the fitted curve at half-maximal effect; nearly all actives have a fitted effect of over 55% in size
In short: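 Vero cells (1,000 per well) plated overnight at 37 degrees C, treated with compound in DMSO, then infected with recombinant ZIKV-RLuc (Cambodian) at MOI 1-2 for 48-72 hrs. Live-cell Renilla luciferase substrate added; luminescence read after 1-1.5 hrs.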

Chain of Phospholipid hydroperoxide glutathione peroxidase GPX4 (Homo sapiens) (P36969 whole entry, looked up): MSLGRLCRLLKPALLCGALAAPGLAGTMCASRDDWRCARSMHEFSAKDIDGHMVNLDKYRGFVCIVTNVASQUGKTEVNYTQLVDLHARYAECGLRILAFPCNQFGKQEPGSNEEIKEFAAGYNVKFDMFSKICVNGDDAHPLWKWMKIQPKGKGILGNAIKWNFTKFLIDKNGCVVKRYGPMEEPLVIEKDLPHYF
Chain of Glutathione peroxidase 1 (Homo sapiens) (P07203 whole entry, looked up): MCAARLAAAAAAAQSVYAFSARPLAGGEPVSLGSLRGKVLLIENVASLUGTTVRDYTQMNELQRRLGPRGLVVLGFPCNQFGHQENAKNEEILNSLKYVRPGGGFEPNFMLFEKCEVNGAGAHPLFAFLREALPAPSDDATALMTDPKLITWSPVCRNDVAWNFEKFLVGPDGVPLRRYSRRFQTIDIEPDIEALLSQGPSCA
Chain of Furin (Homo sapiens) (P09958 whole entry, looked up): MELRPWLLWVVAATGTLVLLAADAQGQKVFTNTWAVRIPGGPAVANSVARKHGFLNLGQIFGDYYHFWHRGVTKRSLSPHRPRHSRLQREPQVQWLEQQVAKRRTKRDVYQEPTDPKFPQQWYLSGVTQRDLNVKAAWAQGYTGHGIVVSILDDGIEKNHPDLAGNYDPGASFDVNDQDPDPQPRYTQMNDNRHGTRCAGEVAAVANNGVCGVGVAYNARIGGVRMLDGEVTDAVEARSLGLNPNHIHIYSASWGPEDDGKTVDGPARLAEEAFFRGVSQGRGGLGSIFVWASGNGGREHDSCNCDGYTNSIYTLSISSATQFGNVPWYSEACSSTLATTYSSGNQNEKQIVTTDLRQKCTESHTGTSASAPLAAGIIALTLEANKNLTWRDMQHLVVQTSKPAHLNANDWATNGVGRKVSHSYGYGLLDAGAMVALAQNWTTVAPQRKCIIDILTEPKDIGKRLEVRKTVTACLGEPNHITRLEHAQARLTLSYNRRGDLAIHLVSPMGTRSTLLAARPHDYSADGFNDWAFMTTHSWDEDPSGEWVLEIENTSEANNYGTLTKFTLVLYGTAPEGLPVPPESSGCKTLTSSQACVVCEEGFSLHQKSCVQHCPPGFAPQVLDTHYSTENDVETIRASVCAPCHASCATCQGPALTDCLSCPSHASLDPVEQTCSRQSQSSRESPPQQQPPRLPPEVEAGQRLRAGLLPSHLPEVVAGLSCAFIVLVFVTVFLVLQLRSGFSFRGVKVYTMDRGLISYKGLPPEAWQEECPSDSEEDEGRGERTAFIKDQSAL
Chain of Cytochrome P450 2C9 (Homo sapiens) (P11712 whole entry, looked up): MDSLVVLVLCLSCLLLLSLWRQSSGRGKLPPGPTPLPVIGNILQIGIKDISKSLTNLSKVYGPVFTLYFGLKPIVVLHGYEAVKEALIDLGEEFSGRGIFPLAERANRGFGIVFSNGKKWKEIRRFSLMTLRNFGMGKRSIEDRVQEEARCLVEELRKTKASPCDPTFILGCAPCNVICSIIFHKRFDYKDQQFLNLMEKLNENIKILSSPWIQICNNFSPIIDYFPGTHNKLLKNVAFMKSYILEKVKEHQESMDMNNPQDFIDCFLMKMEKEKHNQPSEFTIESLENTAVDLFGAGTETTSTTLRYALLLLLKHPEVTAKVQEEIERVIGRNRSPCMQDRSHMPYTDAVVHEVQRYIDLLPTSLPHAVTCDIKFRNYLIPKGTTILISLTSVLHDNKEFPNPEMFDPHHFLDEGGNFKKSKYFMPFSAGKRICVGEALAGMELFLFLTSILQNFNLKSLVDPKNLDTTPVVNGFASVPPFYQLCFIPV
Chain of Calcium and integrin-binding protein 1 (Homo sapiens) (Q99828 whole entry, looked up): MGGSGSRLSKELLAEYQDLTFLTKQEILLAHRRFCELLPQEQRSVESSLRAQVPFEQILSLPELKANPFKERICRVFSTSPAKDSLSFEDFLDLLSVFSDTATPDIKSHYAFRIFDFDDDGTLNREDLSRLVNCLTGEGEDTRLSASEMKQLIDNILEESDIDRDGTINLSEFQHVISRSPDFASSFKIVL
Chain of Phenylethanolamine N-methyltransferase (Homo sapiens) (P11086 whole entry, looked up): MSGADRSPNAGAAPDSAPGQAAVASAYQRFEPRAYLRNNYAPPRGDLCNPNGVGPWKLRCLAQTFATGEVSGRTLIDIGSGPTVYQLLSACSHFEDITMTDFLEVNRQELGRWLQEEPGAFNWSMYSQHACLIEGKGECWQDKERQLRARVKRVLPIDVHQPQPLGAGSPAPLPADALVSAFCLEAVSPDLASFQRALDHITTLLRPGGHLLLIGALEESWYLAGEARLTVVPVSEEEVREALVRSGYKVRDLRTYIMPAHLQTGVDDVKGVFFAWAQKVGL
Chain of Cytochrome P450 2D6 (Homo sapiens) (P10635 whole entry, looked up): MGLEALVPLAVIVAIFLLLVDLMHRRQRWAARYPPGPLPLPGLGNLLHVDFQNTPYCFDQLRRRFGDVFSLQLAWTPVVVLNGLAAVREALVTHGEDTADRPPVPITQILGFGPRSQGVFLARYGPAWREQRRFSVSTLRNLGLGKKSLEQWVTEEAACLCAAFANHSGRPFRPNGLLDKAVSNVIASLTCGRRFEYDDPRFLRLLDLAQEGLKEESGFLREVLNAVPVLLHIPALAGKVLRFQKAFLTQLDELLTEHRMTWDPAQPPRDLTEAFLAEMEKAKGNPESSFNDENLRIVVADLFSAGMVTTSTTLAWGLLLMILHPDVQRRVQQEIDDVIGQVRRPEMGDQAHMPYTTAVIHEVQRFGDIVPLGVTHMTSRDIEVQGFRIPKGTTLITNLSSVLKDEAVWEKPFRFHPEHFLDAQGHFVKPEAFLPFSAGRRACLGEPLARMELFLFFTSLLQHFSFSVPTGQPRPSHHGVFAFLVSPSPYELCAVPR
Chain of Catechol O-methyltransferase (Homo sapiens) (P21964 whole entry, looked up): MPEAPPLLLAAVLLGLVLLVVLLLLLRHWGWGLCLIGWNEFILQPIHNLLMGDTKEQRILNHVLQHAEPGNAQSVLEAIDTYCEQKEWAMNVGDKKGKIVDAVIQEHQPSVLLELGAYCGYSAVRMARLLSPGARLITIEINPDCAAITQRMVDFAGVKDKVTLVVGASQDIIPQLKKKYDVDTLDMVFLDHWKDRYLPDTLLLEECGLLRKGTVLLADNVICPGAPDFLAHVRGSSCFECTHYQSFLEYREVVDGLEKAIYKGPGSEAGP
Chain of Nicotinamide N-methyltransferase (Homo sapiens) (P40261 whole entry, looked up): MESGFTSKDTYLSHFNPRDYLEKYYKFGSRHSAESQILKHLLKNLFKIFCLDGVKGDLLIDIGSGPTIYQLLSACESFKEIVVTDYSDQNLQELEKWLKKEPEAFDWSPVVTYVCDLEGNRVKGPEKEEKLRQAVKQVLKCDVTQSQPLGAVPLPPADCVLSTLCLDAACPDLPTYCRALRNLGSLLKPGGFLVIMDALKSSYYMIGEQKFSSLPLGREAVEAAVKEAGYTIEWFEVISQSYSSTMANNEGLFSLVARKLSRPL

Structure (SMILES): N#Cc1ccc(N2CCN(C(=O)COc3ccc4[nH]cc(CCN)c4c3)CC2)cc1
- Potency [1]: inactive
- Potency [2]: inactive
- Potency [3]: 19 µM (active)
- Potency [4]: 1.69 µM (active)
- activity [5]: -2.1%
- activity change, negative = inhibition [6]: 0.371%
- activity [7]: 2.26%
- activity [8]: 2.22%
- Potency [9]: inactive
- Potency [10]: inactive
- Potency [11]: inactive
- Potency [12]: inactive
- Potency [13]: inactive
- max response (KB-3-1): -19.2% (inactive)
- Potency (CAOV3): inactive
- Potency (CASKI): inactive
- Potency (Es-2): inactive
- Potency (Hek293T): inactive
- Potency (JEG-3): inactive
- Potency (OV90): inactive
- Potency (PA-1): inactive
- Potency (SKOV3): inactive
- Potency (Tov112D): inactive

Structure (SMILES): CC[C@H](C)[C@H](NC(=O)[C@H](Cc1ccc(O)cc1)NC(=O)[C@@H](N)C(C)C)C(=O)N[C@@H](Cc1cnc[nH]1)C(=O)N1CCC[C@H]1C(=O)N[C@@H](Cc1ccccc1)C(=O)O
- outcome (CRL-7250): inactive [at 4.96 µM]

Structure (SMILES): CC(C)=CCN1CC[C@]2(C)c3cc(O)ccc3C[C@H]1[C@H]2C
- max response [14]: 2.13% (inactive)
- outcome [15]: inactive
- Potency [16]: inactive
- outcome [17]: inactive
- Potency [18]: inactive
- activity change, negative = inhibition [19]: -30.2% [at 114 µM]
- Potency [9]: inactive
- Potency [10]: inactive
- max response (KB-3-1): -17.1% (inactive)
- Potency (astro): inactive

Structure (SMILES): C=C1CC[C@H]2[C@@](C)(CCC(OC3OC(CO)C(O)C(O)C3O)[C@@]2(C)CO)C1C(=O)CC1=CCOC1=O (stereo partly specified)
- Potency (CRL-7250): inactive

Structure (SMILES): N#CCc1ccc(O)cc1O[C@@H]1O[C@H](CO)[C@@H](O)[C@H](O)[C@H]1O
- Potency (CRL-7250): inactive

Structure (SMILES): C[C@H]1[C@H]2Cc3ccc(O)cc3[C@]1(C)CCN2CCc1ccccc1
- Potency (Furin (Homo sapiens)): inactive
- Potency [20]: inactive
- Potency [21]: inactive
- Potency [22]: 47.5 µM (active)
- max response (KB-3-1): -3.9% (inactive)
